Rows were chosen to be rich in hits. Some 12% of all compounds tested hit in one or more screens of this group.
Sfp inh – inhibitors of Bacillus subtilis Sfp phosphopantetheinyl transferase | Q9F4F7 | Biochemical Sfp PPTase activity, qHTS | Potency, µM, inactives show largest response in the series, negative = inhibition, usual class: inhibitors | hit rate 3.5% among 310,000;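 further: the enzyme is Sfp with the accession as filed and its product quenches rhodamine fluorescence; 0% = enzyme reaction without inhibitor and -100% = no enzyme wells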
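Reaction rates are the 30-min fluorescence difference (ex 525, em 598 nm) in wells containing 15 nM Sfp, 5 uM rhodamine-CoA and 12.5 uM BHQ-2-YbbR at pH 7.6 with 10 mM MgCl2.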
HP1b chromo inh – inhibitors of HP1-beta chromodomain binding to methylated histone tails; Potency, µM (series often up to 114 µM), inactives show top-dose activity change, negative = inhibition, hits mostly inhibitors; P83916; AlphaScreen HP1-beta / biotin-H3K9me3 peptide binding; AID 540317; hit rate 0.56% among 390,000; further: nearly all actives have a fitted effect of over 70% in size
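Compound inhibition of the preformed complex between 50 nM HP1-beta and 50 nM biotinylated H3K9me3 peptide was read by AlphaScreen. Buffer was PBS pH 7.4 with 0.01% Tween-20. Incubations ran 30 min at room temperature, with 10 ug/mL donor/acceptor beads.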
JMJD2A Tudor inh – blocks the human JMJD2A Tudor domain. Potency, µM (titrated, usually from 114 µM), without a hit: at the highest dose activity change, negative = inhibition, usual class: inhibitors. AID 504339. AlphaScreen JMJD2A-Tudor / H3K4me3 peptide binding. hit rate 4.4% among 390,000. O75164; further: on the % scale 0 is the no-effect control and ±100 the full control effect; nearly all actives have a fitted effect of over 50% in size
Target sequence (O75164 whole entry, looked up, the tested form may be a part): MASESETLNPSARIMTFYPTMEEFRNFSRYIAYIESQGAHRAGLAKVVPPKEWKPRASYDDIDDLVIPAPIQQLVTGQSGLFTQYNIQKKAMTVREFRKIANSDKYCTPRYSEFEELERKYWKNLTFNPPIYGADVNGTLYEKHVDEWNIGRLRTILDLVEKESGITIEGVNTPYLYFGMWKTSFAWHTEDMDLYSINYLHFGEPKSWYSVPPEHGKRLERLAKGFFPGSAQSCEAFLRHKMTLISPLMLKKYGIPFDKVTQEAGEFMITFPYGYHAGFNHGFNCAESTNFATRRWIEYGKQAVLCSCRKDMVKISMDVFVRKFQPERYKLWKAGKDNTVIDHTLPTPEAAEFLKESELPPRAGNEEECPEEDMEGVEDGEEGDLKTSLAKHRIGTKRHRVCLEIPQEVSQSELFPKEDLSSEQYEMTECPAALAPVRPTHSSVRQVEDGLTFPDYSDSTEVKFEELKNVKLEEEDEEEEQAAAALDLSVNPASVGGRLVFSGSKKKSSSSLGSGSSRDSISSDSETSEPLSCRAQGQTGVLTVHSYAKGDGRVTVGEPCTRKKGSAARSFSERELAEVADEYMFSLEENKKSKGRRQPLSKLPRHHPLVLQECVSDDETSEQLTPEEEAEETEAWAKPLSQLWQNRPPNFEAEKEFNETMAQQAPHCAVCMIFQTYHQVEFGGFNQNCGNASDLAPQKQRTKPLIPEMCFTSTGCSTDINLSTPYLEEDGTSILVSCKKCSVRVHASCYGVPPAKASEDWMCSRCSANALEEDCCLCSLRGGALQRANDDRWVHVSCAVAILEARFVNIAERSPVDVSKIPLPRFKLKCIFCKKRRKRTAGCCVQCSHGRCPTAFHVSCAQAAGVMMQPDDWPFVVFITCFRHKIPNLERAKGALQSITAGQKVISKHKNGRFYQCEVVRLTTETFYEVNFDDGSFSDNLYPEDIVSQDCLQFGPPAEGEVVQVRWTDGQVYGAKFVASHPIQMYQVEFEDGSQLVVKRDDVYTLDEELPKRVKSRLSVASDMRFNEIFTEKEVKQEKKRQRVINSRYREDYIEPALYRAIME
BAZ2B inh – BAZ2B (human) inhibition; Q9UIF8; AlphaScreen BAZ2B-H3K14Ac peptide displacement; Potency, µM (doses to about 114 µM), for the others: top-dose activity change, negative = inhibition, usual class: inhibitors; hit rate 4.4% among 360,000; AID 504333; further: on the % scale 0 is the no-effect control and ±100 the full control effect; nearly all actives have a fitted effect of over 60% in size
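AlphaScreen displacement: compounds (up to 110uM) incubated 30 min at room temperature with a preformed 50 nM BAZ2B/50 nM biotinylated H3K14Ac peptide complex in PBS pH 7.4 with Tween-20. Donor and acceptor beads at 10 ug/mL final added, 20 min light-protected before reading.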
G9a inh – inhibitors of human histone lysine methyltransferase G9a; AID 504332; Q96KQ7; Potency, µM (series often up to 102 µM), inactives show at the top dose activity, negative = inhibition, most hits filed as inhibitors; G9a H3K9 monomethylation, AlphaScreen, 2 h; hit rate 8.8% among 350,000; further: on the % scale 0 is the no-effect control and ±100 the full control effect; nearly all actives have a fitted effect of over 75% in size
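Enzyme 20 nM + cpd, 15 min RT; add b-H3K9 pep 500 nM / SAM 20 uM; 2 h RT; anti-H3K9me1 Ab 0.5 ug/mL + SA donor / anti-rabbit acceptor beads 20 ug/mL each, 10 min; AlphaScreen read.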
L3MBTL1 block – L3MBTL1 (human) inhibition. Q9Y468. AlphaScreen L3MBTL1–H3K9me1 peptide binding. Potency, µM (highest dose often 57.1 µM), for the others: top-dose activity, negative = inhibition, usual class: inhibitors. AID 485360. hit rate 0.66% among 230,000; further: on the % scale 0 is the no-effect control and ±100 the full control effect; nearly all actives have a fitted effect of over 60% in size
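Read-out is AlphaScreen signal from streptavidin donor and nickel chelate acceptor beads (10 ug/mL final each) bridging L3MBTL1 (50 nM) and biotinylated K9-monomethylated H3(1-15) peptide (75 nM), after 30 min compound exposure at room temperature.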
Starred values were filed as active, the others as inactive; [ ] = remark or other dose. The call rests on the fitted dose curve; in most records, active means well fitted curve in the direction sought with a large enough effect; inconclusive means small, poorly fitted or top-dose-only effect, or another doubt; inactive means no such curve, though single readings can be large; an effect the other way counts as inactive or inconclusive. Potency means the concentration at half of the fitted maximal effect.

`CNC(=S)/N=C(/Nc1ccccc1)c1ccccc1` gave Sfp inh -85%, HP1b chromo inh 23%, JMJD2A Tudor inh -18%, BAZ2B inh inconclusive, G9a inh 7.9µM* and L3MBTL1 block -6%.
Screening CC(Nc1ccc(N2CCOCC2)cc1)C(=O)N1c2ccccc2CC1C (stereo unspecified) returned Sfp inh 10µM*, HP1b chromo inh -12%, JMJD2A Tudor inh inconclusive, BAZ2B inh 35µM* and L3MBTL1 block -28%.
N#CC(Cc1ccc(O)c(O)c1)C(=O)N1CCc2ccccc21 (stereo unspecified) was read as G9a inh 7.1µM*.
C#CCOC(=O)Nc1cccn(Cc2c(Cl)cccc2Cl)c1=O was read as Sfp inh 6%, HP1b chromo inh 6%, JMJD2A Tudor inh -17%, BAZ2B inh -36%, G9a inh -37% and L3MBTL1 block -5%.
`Cc1cc(NCCCCCCCNc2cc(C)nc3cc([N+](=O)[O-])ccc23)c2ccc([N+](=O)[O-])cc2n1` gave HP1b chromo inh 71µM* and JMJD2A Tudor inh 56µM*.
COc1ccc(-c2nc3cnc(OC)nc3n(Cc3cccs3)c2=O)cc1 was read as Sfp inh -11% and G9a inh 11%[12.7 µM].
For Cc1[nH]c(-c2ccc(F)cc2)cc1C(=O)N1CCN(c2ccccc2F)CC1 the results were Sfp inh -2%, HP1b chromo inh inconclusive, JMJD2A Tudor inh inconclusive, BAZ2B inh inconclusive and G9a inh 71µM*.
`CCC12CN3CC(CC)(CN(C1)C3c1cc(Br)ccc1OC)C2=O` (stereo unspecified) gave HP1b chromo inh 7%, JMJD2A Tudor inh -18%, BAZ2B inh -8% and G9a inh 0%[59 µM].
`CCNc1nc(NCC)nc(N(C#N)C(C)C)n1` gave Sfp inh 10%, HP1b chromo inh -3%, JMJD2A Tudor inh -11%, BAZ2B inh 0% and G9a inh 12%.
Screening CCNC(=S)N(CCc1c(C)[nH]c2ccccc12)Cc1cc(OC)c(OC)c(OC)c1 returned Sfp inh 1%, HP1b chromo inh -8%, JMJD2A Tudor inh inconclusive, BAZ2B inh 50µM*, G9a inh 89µM* and L3MBTL1 block -15%.
`CCCCc1nc2c(c3c1C[C@H](C)OC3)CN(C(=O)N[C@@H](C)c1ccccc1)CC2` gave Sfp inh -12%.
O=[N+]([O-])c1ccc(C2Oc3ccccc3C3CC(c4ccccc4)=NN32)s1 (stereo unspecified) was read as Sfp inh -15%, BAZ2B inh inconclusive, G9a inh 10µM* and L3MBTL1 block -13%.
Screening COc1ccccc1NC(=O)CN1CCN(CC(=O)Nc2cc(NC(C)=O)ccc2OC)CC1 returned Sfp inh 0%, HP1b chromo inh 47%, JMJD2A Tudor inh -5%, BAZ2B inh 6%, G9a inh 40µM* and L3MBTL1 block 6%.
Screening COC(=O)[C@@H]1[C@H]2C[C@H]3c4[nH]c5ccccc5c4CCN3C[C@H]2CC[C@@H]1O returned Sfp inh 17% and G9a inh 25%[59 µM].
For CCCc1cc(=O)oc2cc(OC(C)C(=O)NC3CC(C)(C)NC(C)(C)C3)ccc12 (stereo unspecified) the results were Sfp inh 8%, HP1b chromo inh 36%, JMJD2A Tudor inh -13%, BAZ2B inh -2% and G9a inh 7.1µM*.
COc1cccc(C(=O)N(Cc2ccco2)Cc2cc3cccc(C)c3[nH]c2=O)c1 was read as Sfp inh 2%, HP1b chromo inh 27%, JMJD2A Tudor inh -9%, BAZ2B inh 3%, G9a inh 13% and L3MBTL1 block 1%.
